The supplement of paper PMC6555819

Key:
Assay in all cases: PBM binding z-score (relative to random genomic background probes); higher = stronger binding; sequences stand for … in GC…GCGATTGACAGCGTAGAATGAAGG
[1] = test system: FXR:RXRa (NR concentration 270 nM, RXRa partner concentration 90 nM)
In short: (§1)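 The probes on custom Agilent 4×180K protein-binding microarrays were double-stranded, with 34-nt variable regions bearing direct-repeat seeds, single-nucleotide variants, half-site ablations and random human genomic background sequences. Incubation lasted 1 h with ligand-free nuclear receptor dimers in PBS pH 7.4, 2% milk, 0.02% Triton X-100, 1 mM DTT, 0.2 mg/mL BSA and 0.4 mg/ml salmon testes DNA. Antibodies against each partner (one per run) detected bound dimers, and fluorescence scans were regression-normalized. Binding z-scores take the random background probes as reference.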

[2] = test system: LXRa:RXRa (NR concentration 270 nM, RXRa partner concentration 90 nM)
In short: as §1

[3] = test system: LXRa homodimer (NR concentration 270 nM)
In short: as §1

[4] = test system: LXRb:RXRa (NR concentration 270 nM, RXRa partner concentration 90 nM)
In short: as §1

[5] = test system: LXRb homodimer (NR concentration 270 nM)
In short: as §1

[6] = test system: PPARa:RXRa (NR concentration 270 nM, RXRa partner concentration 90 nM)
In short: as §1

[7] = test system: PPARg:RXRa (NR concentration 180 nM, RXRa partner concentration 90 nM)
In short: as §1

[8] = test system: PPARg:RXRa 270nM:90nM, anti-RXR (NR concentration 270 nM, RXRa partner concentration 90 nM)
In short: as §1

[9] = test system: PPARg:RXRa 30nM:10nM, anti-RXR (NR concentration 30 nM, RXRa partner concentration 10 nM)
In short: as §1

[10] = test system: PPARg:RXRa 90nM:30nM, anti-RXR (NR concentration 90 nM, RXRa partner concentration 30 nM)
In short: as §1

| Sequence | PBM binding z-score [1] | PBM binding z-score [2] | PBM binding z-score [3] | PBM binding z-score [4] | PBM binding z-score [5] | PBM binding z-score [6] | PBM binding z-score [7] | PBM binding z-score [8] | PBM binding z-score [9] | PBM binding z-score [10] |
| --- | --- | --- | --- | --- | --- | --- | --- | --- | --- | --- |
| CGAACTAGGTAAGAACAGGACAGTGAAGGATGAT | -0.196 | -0.204 | -0.208 | -0.602 | -0.626 | 0.502 | 0.928 | 0.462 | 0.267 | 0.273 |
| AGAACGAGGGCACGCTGGGTTGATAGCAGAGTAG | 1.04 | 0.969 | -0.399 | 0.12 | -0.802 | 2.11 | 2.01 | 1.91 | 0.228 | 1.15 |
| AATATTAGTTGACTTAGGGCAACCGATACGACGC | 0.123 | 0.163 | 0.741 | 0.405 | 0.26 | 0.162 | 1.09 | 0.355 | 0.448 | 0.286 |
| CAAACTAGGTCACGCAAGGTCAAAGTCGAATGAC | 7.41 | 7.71 | 7.2 | 7.01 | 1.72 | 6.75 | 10.2 | 7.79 | 6.97 | 8.64 |
| TAGCCTAGGTCATGGGCCAATATACCACGCGAAC | 4.48 | 3.55 | 0.401 | 2.56 | 0.00748 | 4.3 | 4.22 | 3.93 | 1.34 | 2.91 |
| CTCGAAAGGTCGGGTGAGGTGAGTATACGGATAA | 3 | 2.3 | 0.0705 | 2.18 | 0.195 | 3.49 | 1.32 | 1.78 | 0.448 | 1.04 |
| GCTATTAGTTGAAAGGGCCACCGAATGATTCTCG | -0.0568 | 0.0381 | -0.327 | -0.256 | -0.647 | 0.401 | 0.611 | 1.6 | 0.211 | 0.953 |
| CAAACTAGGTCACAGAGGTGAAAGTCCGTGCGTA | 5.7 | 4.38 | 0.932 | 3.33 | 0.56 | 5.82 | 9.16 | 7.57 | 5.73 | 7.6 |
| CGAACTAGGTCATCCAGCACAGTGAATACATTGA | 4.05 | 2.64 | 0.684 | 2.07 | 0.124 | 4.78 | 7.47 | 6.28 | 3.93 | 5.81 |
| CCTACTGGCCCAAGGTCATTGATCAGTCAAAGCA | 2.91 | 3.24 | 2 | 3.52 | 0.491 | 3.62 | 0.964 | 2.19 | 0.438 | 1.29 |
| GCTGCTAGATCAGGTTGGTCAGCTAACGGGTACG | -0.615 | -0.876 | -0.323 | -0.953 | -0.822 | -1.19 | -0.285 | -1.02 | -0.624 | -0.926 |
| CGTCCAAGGTCATAGGAGGTCAGTGAAGACAGAT | 7.58 | 7.44 | 4.4 | 5.99 | 1.01 | 5.84 | 5.77 | 5.68 | 2.12 | 4.17 |
| AATACAGGGTCACTAGGCCAGAGTAGGTACGAAT | 6.37 | 5.07 | 0.678 | 3.95 | 0.879 | 6.03 | 8.23 | 6.72 | 3.56 | 5.66 |
| ATATGTAGGTTAAGGGTCATTGAGGTTGGTTCGC | 5.02 | 4.71 | 3.01 | 4.45 | 1.6 | 6.56 | 11.9 | 10 | 10.5 | 10.7 |
| TCATATAGATAATACAGGTGAAAGTCGGCATCTA | 1.28 | 0.946 | 0.247 | 1.08 | 0.215 | 1.53 | 1.36 | 2.47 | 4.31 | 3.51 |
| TGTCCAAGTTCAAAGGTAACGTAAGTATCCACAC | 4.56 | 4.49 | 1.09 | 3.06 | 0.689 | 4.29 | 4 | 4.65 | 2.1 | 4.16 |
| CAAACTAGGTCACAGAAGTCAAAGTCCGTGCGTA | 4.23 | 3.17 | 0.883 | 2.77 | 0.529 | 5.49 | 8.96 | 7.26 | 5.36 | 6.93 |
| TAGCCTAGGTCAGATCGGGCCAGTACACGCTATA | 2.56 | 1.36 | -0.186 | 0.718 | -0.385 | 1.82 | 0.74 | 0.997 | -0.169 | -0.0312 |
| CCTTACTGGTCACGAGGTTATAGCACGACGAGCG | 1.49 | 1.46 | 0.682 | 1.36 | 0.455 | 2.04 | 1.77 | 1.97 | -0.0752 | 1.04 |
| ACAGAAAGGTGAGTGAAGGTAACTCAGCTGGACG | 1.15 | 0.894 | -0.288 | 0.22 | -0.612 | 1.81 | 1.25 | 1.23 | 0.0865 | 0.656 |
| ACTCGGAGGACAAAGGTTAGAGCTACGCCAGTGA | 0.928 | 1.08 | 0.0666 | 0.618 | -0.716 | 2.93 | 4.75 | 5.11 | 3.29 | 5.35 |
| ACTATTAGTTGACATAGGGCAACCGATACGACGC | 0.176 | 0.333 | 0.152 | 0.7 | 0.719 | 0.537 | 1.45 | 0.934 | 0.646 | 1 |
| CGAATTAGGTCAAGGACAGTGAATCTCCGCACGC | 4 | 2.54 | 0.286 | 1.97 | 0.123 | 4.92 | 6.8 | 6.22 | 3.82 | 5.57 |
